# From PubChem BioAssay AID1159580 (chemical genetic matrix, 2015)
# Screen size: about 5,500 compounds; about 2,000 (36%) were called active. Not shown: some 18% with an inconclusive outcome. This is one part of the list. A number with no mark means an inactive call. Rule as the data show it: active = normalized growth mostly below about 0.91 (no sharp cut-off); inconclusive = no clear call, values can overlap the other calls; inactive = mostly above about 0.92.
# Assay: chemical genetic growth profiling, strain panel (AID 1159580);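 also: tested at 20 µM; growth read once vehicle control cultures reached saturation at 30 °C; 1 = growth at the plate median or of vehicle wells; lower values mean less growth of the strain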
# Settings: growth OD
structure (smiles),measurement,setting,value
COc1ccc2c(c1)OC/C(=C\c1ccc(OC)c(O)c1)C2=O,normalized growth,"S. cerevisiae deletion strains, locus YJR066W, strain TOR1, active compounds read low",0.891
same,normalized growth,"S. cerevisiae deletion strains, locus YKL009W, strain mrt4, active compounds read low",0.843 (active)
same,normalized growth,"S. cerevisiae deletion strains, locus YKL068W, active compounds read low",0.948
same,normalized growth,"S. cerevisiae deletion strains, locus YKL085W, strain MDH1 (second series), active compounds read low",0.915 (active)
same,normalized growth,"S. cerevisiae deletion strains, locus YKL085W, strain MDH1, active compounds read low",0.915 (active)
same,normalized growth,"S. cerevisiae deletion strains, locus YKL160W, strain elf1, active compounds read low",0.831 (active)
same,normalized growth,"S. cerevisiae deletion strains, locus YKL190W, strain CNB1, active compounds read low",0.81 (active)
same,normalized growth,"S. cerevisiae deletion strains, locus YKR001C, strain vps1, active compounds read low",0.651 (active)
same,normalized growth,"S. cerevisiae deletion strains, locus YKR026C, strain gcn3, active compounds read low",0.946
same,normalized growth,"S. cerevisiae deletion strains, locus YKR091W, strain srl3, active compounds read low",0.962
same,normalized growth,"S. cerevisiae deletion strains, locus YLL001W, strain dnm1, active compounds read low",0.823 (active)
same,normalized growth,"S. cerevisiae deletion strains, locus YLL026W, active compounds read low",0.931
same,normalized growth,"S. cerevisiae deletion strains, locus YLL041C, strain sdh2, active compounds read low",0.955
same,normalized growth,"S. cerevisiae deletion strains, locus YLR027C, strain aat2, active compounds read low",0.84 (active)
same,normalized growth,"S. cerevisiae deletion strains, locus YLR039C, strain RIC1, active compounds read low",0.51 (active)
same,normalized growth,"S. cerevisiae deletion strains, locus YLR058C, strain SHM2, active compounds read low",0.774 (active)
same,normalized growth,"S. cerevisiae deletion strains, locus YLR102C, strain apc9, active compounds read low",0.824 (active)
same,normalized growth,"S. cerevisiae deletion strains, locus YLR113W, strain HOG1, active compounds read low",0.909
same,normalized growth,"S. cerevisiae deletion strains, locus YLR221C, strain rsa3, active compounds read low",0.841 (active)
same,normalized growth,"S. cerevisiae deletion strains, locus YLR258W, strain gsy2, active compounds read low",0.891 (active)
same,normalized growth,"S. cerevisiae deletion strains, locus YLR262C, strain YPT6 (second series), active compounds read low",0.719 (active)
same,normalized growth,"S. cerevisiae deletion strains, locus YLR262C, strain YPT6, active compounds read low",0.423 (active)
same,normalized growth,"S. cerevisiae deletion strains, locus YLR268W, strain sec22, active compounds read low",0.709 (active)
same,normalized growth,"S. cerevisiae deletion strains, locus YLR320W, strain mms22, active compounds read low",0.652 (active)
same,normalized growth,"S. cerevisiae deletion strains, locus YLR330W, strain CHS5, active compounds read low",0.467 (active)
same,normalized growth,"S. cerevisiae deletion strains, locus YLR342W, strain FKS1 (second series), active compounds read low",0.702 (active)
same,normalized growth,"S. cerevisiae deletion strains, locus YLR342W, strain FKS1, active compounds read low",0.885 (active)
same,normalized growth,"S. cerevisiae deletion strains, locus YLR357W, strain rsc2, active compounds read low",0.964
same,normalized growth,"S. cerevisiae deletion strains, locus YLR370C, strain arc18, active compounds read low",0.938
same,normalized growth,"S. cerevisiae deletion strains, locus YLR371W, strain rom2, active compounds read low",0.584 (active)
same,normalized growth,"S. cerevisiae deletion strains, locus YLR384C, strain iki3, active compounds read low",0.95
same,normalized growth,"S. cerevisiae deletion strains, locus YLR418C, strain cdc73, active compounds read low",0.322 (active)
same,normalized growth,"S. cerevisiae deletion strains, locus YML016C, strain PPZ1, active compounds read low",0.791 (active)
same,normalized growth,"S. cerevisiae deletion strains, locus YML032C, strain rad52, active compounds read low",0.787 (active)
same,normalized growth,"S. cerevisiae deletion strains, locus YML120C, strain ndi1, active compounds read low",0.858 (active)
same,normalized growth,"S. cerevisiae deletion strains, locus YML124C, strain tub3, active compounds read low",0.865 (active)
same,normalized growth,"S. cerevisiae deletion strains, locus YMR058W, strain fet3, active compounds read low",0.846 (active)
same,normalized growth,"S. cerevisiae deletion strains, locus YMR078C, strain ctf18, active compounds read low",0.458 (active)
same,normalized growth,"S. cerevisiae deletion strains, locus YMR125W, strain sto1, active compounds read low",0.863 (active)
same,normalized growth,"S. cerevisiae deletion strains, locus YMR129W, active compounds read low",0.946
same,normalized growth,"S. cerevisiae deletion strains, locus YMR205C, strain PFK2, active compounds read low",0.768 (active)
same,normalized growth,"S. cerevisiae deletion strains, locus YMR223W, strain ubp8, active compounds read low",0.761 (active)
same,normalized growth,"S. cerevisiae deletion strains, locus YMR231W, strain pep5, active compounds read low",0.977
same,normalized growth,"S. cerevisiae deletion strains, locus YMR307W, strain GAS1, active compounds read low",0.557 (active)
same,normalized growth,"S. cerevisiae deletion strains, locus YNL067W, strain RPL9B, active compounds read low",0.774 (active)
same,normalized growth,"S. cerevisiae deletion strains, locus YNL071W, strain lat1, active compounds read low",0.369 (active)
same,normalized growth,"S. cerevisiae deletion strains, locus YNL183C, strain NPR1, active compounds read low",0.924
same,normalized growth,"S. cerevisiae deletion strains, locus YNL209W, strain ssb2, active compounds read low",0.938
same,normalized growth,"S. cerevisiae deletion strains, locus YNL233W, strain BNI4, active compounds read low",0.448 (active)
same,normalized growth,"S. cerevisiae deletion strains, locus YNL248C, strain rpa49, active compounds read low",0.902
same,normalized growth,"S. cerevisiae deletion strains, locus YNL250W, strain rad50, active compounds read low",0.885 (active)
same,normalized growth,"S. cerevisiae deletion strains, locus YNL271C, strain bni1, active compounds read low",0.865 (active)
same,normalized growth,"S. cerevisiae deletion strains, locus YNL298W, strain CLA4, active compounds read low",0.895 (active)
same,normalized growth,"S. cerevisiae deletion strains, locus YNL307C, strain MCK1, active compounds read low",0.127 (active)
same,normalized growth,"S. cerevisiae deletion strains, locus YNL322C, strain KRE1 (second series), active compounds read low",0.95
same,normalized growth,"S. cerevisiae deletion strains, locus YNL322C, strain KRE1, active compounds read low",0.793 (active)
same,normalized growth,"S. cerevisiae deletion strains, locus YNR049C, strain mso1, active compounds read low",0.955
same,normalized growth,"S. cerevisiae deletion strains, locus YNR052C, strain pop2, active compounds read low",0.885 (active)
same,normalized growth,"S. cerevisiae deletion strains, locus YOL006C, strain TOP1, active compounds read low",0.563
same,normalized growth,"S. cerevisiae deletion strains, locus YOL012C, strain htz1",0.356
same,normalized growth,"S. cerevisiae deletion strains, locus YOL147C, strain pex11, active compounds read low",0.542 (active)
same,normalized growth,"S. cerevisiae deletion strains, locus YOR001W, strain rrp6, active compounds read low",0.848 (active)
same,normalized growth,"S. cerevisiae deletion strains, locus YOR061W, strain CKA2, active compounds read low",0.93
same,normalized growth,"S. cerevisiae deletion strains, locus YOR069W, strain VPS5, active compounds read low",0.807 (active)
same,normalized growth,"S. cerevisiae deletion strains, locus YOR070C, strain gyp1, active compounds read low",0.882 (active)
same,normalized growth,"S. cerevisiae deletion strains, locus YOR080W, strain dia2, active compounds read low",0.925
same,normalized growth,"S. cerevisiae deletion strains, locus YOR083W, strain WHI5, active compounds read low",0.869 (active)
same,normalized growth,"S. cerevisiae deletion strains, locus YOR106W, strain vam3, active compounds read low",0.847 (active)
same,normalized growth,"S. cerevisiae deletion strains, locus YOR136W, strain idh2, active compounds read low",0.796 (active)
same,normalized growth,"S. cerevisiae deletion strains, locus YOR144C, strain elg1, active compounds read low",0.766 (active)
same,normalized growth,"S. cerevisiae deletion strains, locus YOR184W, strain ser1, active compounds read low",0.472 (active)
same,normalized growth,"S. cerevisiae deletion strains, locus YOR231W, strain MKK1, active compounds read low",0.995
same,normalized growth,"S. cerevisiae deletion strains, locus YOR265W, strain rbl2, active compounds read low",0.941
same,normalized growth,"S. cerevisiae deletion strains, locus YOR270C, strain vph1, active compounds read low",0.661 (active)
same,normalized growth,"S. cerevisiae deletion strains, locus YOR290C, strain snf2, active compounds read low",0.789 (active)
same,normalized growth,"S. cerevisiae deletion strains, locus YOR316C, strain cot1, active compounds read low",0.882 (active)
same,normalized growth,"S. cerevisiae deletion strains, locus YPL051W, strain arl3, active compounds read low",0.836 (active)
same,normalized growth,"S. cerevisiae deletion strains, locus YPL055C, strain LGE1, active compounds read low",0.576 (active)
same,normalized growth,"S. cerevisiae deletion strains, locus YPL078C, strain atp4, active compounds read low",0.836 (active)
same,normalized growth,"S. cerevisiae deletion strains, locus YPL106C, strain sse1, active compounds read low",0.729 (active)
same,normalized growth,"S. cerevisiae deletion strains, locus YPL240C, strain hsp82, active compounds read low",0.929
same,normalized growth,"S. cerevisiae deletion strains, locus YPL241C, strain CIN2, active compounds read low",0.958
same,normalized growth,"S. cerevisiae deletion strains, locus YPL256C, strain CLN2, active compounds read low",0.958
same,normalized growth,"S. cerevisiae deletion strains, locus YPR119W, strain clb2, active compounds read low",0.859 (active)
same,normalized growth,"S. cerevisiae deletion strains, locus YPR141C, strain kar3, active compounds read low",0.924
same,normalized growth,"S. cerevisiae deletion strains, locus YPR163C, strain tif3, active compounds read low",0.351 (active)
same,normalized growth,"S. cerevisiae deletion strains, locus YPR167C, strain met16, active compounds read low",0.811 (active)
same,normalized growth,"S. cerevisiae deletion strains, strain wtn01, active compounds read low",0.711 (active)
same,normalized growth,"S. cerevisiae strains, strain wild type, active compounds read low",0.663 (active)
